Reference: PubChem BioAssay (NCATS)
“And” between values parts separate entries of the source, which are not always exact repeats. Identical values can stand only once. Records with an inconclusive call do not appear. A call without a number means that no potency is given here. The source made the active and inactive calls. Unless noted, the call rests on the fitted dose curve; in most records, active means well fitted curve in the direction sought with a large enough effect; inconclusive means small, poorly fitted or top-dose-only effect, or another doubt; inactive means no such curve, though single readings can be large; an effect the other way counts as inactive or inconclusive.

What was measured:
[1] = qHTS Assay for Identification of Small Molecule Agonists for Thrombopoietin (TPO) Signaling Pathway (AID 917)
In short: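 Stimulation at the TPO EC50 (26 pM final) was used to detect activators. Ba/F3 mouse cells bearing human TPO receptor and a luciferase reporter under the Glycoprotein IIb promoter were exposed to compounds for 24 hrs at 37 C.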

[2] = S16 Schwann cell PMP22 intronic element beta-lactamase assay (AID 624044; calls by dose curve; further: nearly all actives have a fitted effect of over 15% in size)
In short: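 Beta-lactamase reporter under a PMP22 intronic regulatory element in stable S16 rat Schwann cells; 24 h compound exposure. 460 nm blue signal normalized between DMSO (0%) and potassium clavulanate, with 535 nm FRET tracking viability; curves classed by r2 and response.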

[3] = test system: 3D7; test: qHTS profiling for inhibitors of Plasmodium falciparum proliferation (AID 504749); further: nearly all actives have a fitted effect of over 60% in size; further: potency means the concentration at half of the fitted maximal effect; details: P. falciparum in erythrocytes, SYBR Green DNA, 72 h; series mostly up to 12.8 µM
In short: (§1)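 SYBR Green fluorescence of parasite DNA, read after lysis and overnight dark incubation, measured growth over 72 h in erythrocyte culture at 0.3% parasitemia and 2.5% hematocrit. Data normalised to DMSO and 0.29 uM artemisinin, with plate-drift correction.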

[4] = test system: ATS95; test: as above; details: P. falciparum in erythrocytes, SYBR Green DNA, 72 h; series mostly up to 12.8 µM
In short: as §1

[5] = test system: CP192; test: as above; details: P. falciparum in erythrocytes, SYBR Green DNA, 72 h; series mostly up to 28.7 µM
In short: as §1

[6] = test system: CP194; test: as above; details: P. falciparum in erythrocytes, SYBR Green DNA, 72 h; series mostly up to 12.8 µM
In short: as §1

[7] = test system: CP203; test: as above; details: P. falciparum in erythrocytes, SYBR Green DNA, 72 h; series mostly up to 12.8 µM
In short: as §1

[8] = test system: CP215; test: as above; details: P. falciparum in erythrocytes, SYBR Green DNA, 72 h; series mostly up to 28.7 µM
In short: as §1

[9] = test system: CP266; test: as above; details: P. falciparum in erythrocytes, SYBR Green DNA, 72 h; series mostly up to 28.7 µM
In short: as §1

[10] = test system: CP297; test: as above; details: P. falciparum in erythrocytes, SYBR Green DNA, 72 h; series mostly up to 12.8 µM
In short: as §1

[11] = test system: DIV14; test: as above; details: P. falciparum in erythrocytes, SYBR Green DNA, 72 h; series mostly up to 12.8 µM
In short: as §1

[12] = test system: DIV17; test: as above; details: P. falciparum in erythrocytes, SYBR Green DNA, 72 h; series mostly up to 12.8 µM
In short: as §1

[13] = test system: GB4; test: as above; details: P. falciparum in erythrocytes, SYBR Green DNA, 72 h; series mostly up to 12.8 µM
In short: as §1

[14] = test system: PAD; test: as above; details: P. falciparum in erythrocytes, SYBR Green DNA, 72 h; series mostly up to 12.8 µM
In short: as §1

[15] = test system: TAB109; test: as above; details: P. falciparum in erythrocytes, SYBR Green DNA, 72 h; series mostly up to 12.8 µM
In short: as §1

[16] = test system: W2; test: as above; details: P. falciparum in erythrocytes, SYBR Green DNA, 72 h; series mostly up to 12.8 µM
In short: as §1

[17] = target: Cytochrome P450 3A4 (Homo sapiens) (UniProt P08684); test: qHTS Assay for Activators of Cytochrome P450 3A4 (AID 885); further: nearly all actives have a fitted effect of over 65% in size; further: potency means the concentration at half of the fitted maximal effect
Chain of Cytochrome P450 3A4 (Homo sapiens) (P08684 whole entry, looked up): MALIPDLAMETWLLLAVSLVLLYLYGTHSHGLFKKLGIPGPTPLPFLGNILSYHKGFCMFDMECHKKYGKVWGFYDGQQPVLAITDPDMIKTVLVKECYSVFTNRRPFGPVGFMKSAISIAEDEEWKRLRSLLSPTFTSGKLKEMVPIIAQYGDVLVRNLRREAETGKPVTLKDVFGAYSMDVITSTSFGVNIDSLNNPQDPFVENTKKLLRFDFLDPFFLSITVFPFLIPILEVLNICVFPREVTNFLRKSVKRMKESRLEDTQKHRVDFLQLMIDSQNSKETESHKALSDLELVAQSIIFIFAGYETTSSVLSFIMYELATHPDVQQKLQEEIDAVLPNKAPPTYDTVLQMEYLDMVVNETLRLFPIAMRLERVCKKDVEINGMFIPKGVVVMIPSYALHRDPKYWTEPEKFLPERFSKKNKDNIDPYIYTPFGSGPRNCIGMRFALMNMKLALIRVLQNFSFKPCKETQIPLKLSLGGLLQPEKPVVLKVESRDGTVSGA
In short: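 Activators are scored by enhanced luminescence from CYP3A4 conversion of luciferin-PPXE (25uM, equal to KM) to luciferin, after 60 min at RT with an NADPH-regenerating system.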

[18] = S16 Schwann cell PMP22 intronic element firefly luciferase assay (AID 624032); further: nearly all actives have a fitted effect of over 30% in size
In short: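 Luciferase reporter of PMP22 intronic-element expression in stably transfected S16 rat Schwann cells, read by ONE-Glo luminescence after 24 h compound exposure at 37 C. Activity scaled between DMSO (0%) and positive-control PTC124; concentration-effect curves quality-classified.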

[19] = test system: CP260; test: qHTS profiling for inhibitors of Plasmodium falciparum proliferation (AID 504749); further: nearly all actives have a fitted effect of over 60% in size; further: potency means the concentration at half of the fitted maximal effect; details: P. falciparum in erythrocytes, SYBR Green DNA, 72 h; series mostly up to 12.8 µM
In short: as §1

[20] = target: Muscarinic acetylcholine receptor M1 (Rattus norvegicus) (UniProt P08482); test: qHTS Assay for Antagonists of Acetylcholine Muscarinic M1 Receptor: Measurement of IP-One Response (AID 944); further: nearly all actives have a fitted effect of over 75% in size
Chain of Muscarinic acetylcholine receptor M1 (Rattus norvegicus) (P08482 whole entry, looked up): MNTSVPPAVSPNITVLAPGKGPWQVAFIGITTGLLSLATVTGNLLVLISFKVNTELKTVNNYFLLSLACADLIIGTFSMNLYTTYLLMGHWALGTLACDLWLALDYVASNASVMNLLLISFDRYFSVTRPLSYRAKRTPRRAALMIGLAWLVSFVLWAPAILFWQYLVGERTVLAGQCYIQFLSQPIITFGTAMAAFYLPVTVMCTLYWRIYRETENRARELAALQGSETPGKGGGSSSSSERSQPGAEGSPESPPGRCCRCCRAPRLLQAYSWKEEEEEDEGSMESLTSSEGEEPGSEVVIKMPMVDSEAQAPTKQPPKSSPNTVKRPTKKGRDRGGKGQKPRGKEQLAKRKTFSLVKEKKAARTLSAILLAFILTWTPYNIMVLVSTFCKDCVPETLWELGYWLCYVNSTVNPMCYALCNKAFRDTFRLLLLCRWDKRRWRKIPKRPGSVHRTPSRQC
In short: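 Antagonist mode with rat M1 receptor transfected into CHO cells. Compound is added first for 10 min, carbachol at its EC80 follows for 30 min, and lysis reagents then allow TR-FRET detection of accumulated IP1.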

SMILES: C[C@H](NCCc1ccc(O)cc1)[C@@H](O)c1ccc(O)cc1
- outcome [1]: inactive
- outcome [2]: inactive
- Potency [3]: inactive
- Potency [4]: inactive
- Potency [5]: inactive
- Potency [6]: inactive
- Potency [7]: inactive
- Potency [8]: inactive
- Potency [9]: inactive
- Potency [10]: inactive
- Potency [11]: inactive
- Potency [12]: inactive
- Potency [13]: inactive
- Potency [14]: inactive
- Potency [15]: inactive
- Potency [16]: inactive

SMILES: CC(=O)O[C@]1(C(C)=O)CC[C@@H]2[C@@H]3C=C(Cl)C4=CC(=O)[C@H]5C[C@@H]5[C@]4(C)[C@H]3CC[C@]21C
- Potency [17]: 3.16 µM (active) and 10 µM (active)
- outcome [1]: inactive

SMILES: CCN(CC)CCC[C@H](C)Nc1ccnc2cc(Cl)ccc12
- outcome [1]: inactive
- Potency [18]: inactive
- outcome [2]: inactive
- Potency [3]: 0.158 µM (active)
- Potency [4]: 10 µM (active)
- Potency [19]: 3.98 µM (active)
- Potency [11]: 1.69 µM (active)
- Potency [12]: 3.79 µM (active)
- Potency [13]: 1.51 µM (active)
- Potency [14]: 3.55 µM (active)
- Potency [15]: 3.55 µM (active)
- Potency [16]: 6.01 µM (active)

SMILES: C=C1C2CC[C@@]3(C)C(c4ccoc4)OC(=O)C[C@@]13OC1CC(O)C(C)(C)C(CC(=O)OC)[C@@]12C (some centres not stated)
- Potency [17]: inactive

SMILES: Cc1ccccc1[C@@H](OCCN(C)C)c1ccccc1
- Potency [17]: inactive
- outcome [1]: inactive

SMILES: CC1(C)S[C@@H]2[C@H](NC(=O)[C@H](C(=O)O)c3ccsc3)C(=O)N2[C@H]1C(=O)O
- Potency [18]: inactive
- outcome [2]: inactive
- Potency [3]: inactive
- Potency [4]: inactive
- Potency [5]: inactive
- Potency [6]: inactive
- Potency [7]: inactive
- Potency [8]: inactive
- Potency [9]: inactive
- Potency [11]: inactive
- Potency [12]: inactive
- Potency [13]: inactive
- Potency [14]: inactive
- Potency [15]: inactive
- Potency [16]: inactive

SMILES: COc1ccc2[nH]cc(CCNc3ncncc3-c3ccccc3CN(C)C)c2c1
- Potency [17]: inactive

SMILES: CO/N=C(/C(=O)NC1C(=O)N2C(C(=O)O)=C(CSc3nc(=O)c(O)nn3C)CSC12)c1csc(N)n1 (configuration not stated)
- Potency [18]: inactive
- Potency [3]: inactive
- Potency [4]: inactive
- Potency [5]: inactive
- Potency [6]: inactive
- Potency [7]: inactive
- Potency [8]: inactive
- Potency [19]: inactive
- Potency [9]: inactive
- Potency [10]: inactive
- Potency [12]: inactive
- Potency [13]: inactive
- Potency [14]: inactive
- Potency [15]: inactive

SMILES: O=C(O)/C=C\c1ccc(Cn2ccnc2)cc1
- Potency [18]: inactive
- outcome [2]: inactive
- Potency [3]: inactive
- Potency [4]: inactive
- Potency [5]: inactive
- Potency [6]: inactive
- Potency [7]: inactive
- Potency [8]: inactive
- Potency [19]: inactive
- Potency [10]: inactive
- Potency [11]: inactive
- Potency [12]: inactive
- Potency [13]: inactive
- Potency [14]: inactive
- Potency [15]: inactive
- Potency [16]: inactive

SMILES: CN[C@@H]1[C@H](O[C@@H]2O[C@H](CO)[C@@H](N)[C@H](O)[C@@H]2O)O[C@H]2C[C@@H](N)[C@@H](O[C@H]3[C@@H](O)[C@H](O)[C@H](N)C[C@@H]3N)O[C@H]2[C@H]1O
- Potency [18]: inactive
- Potency [3]: inactive
- Potency [4]: inactive
- Potency [6]: inactive
- Potency [7]: inactive
- Potency [8]: inactive
- Potency [19]: inactive
- Potency [9]: inactive
- Potency [10]: inactive
- Potency [11]: inactive
- Potency [12]: inactive
- Potency [13]: inactive
- Potency [14]: inactive
- Potency [15]: inactive
- Potency [16]: inactive

SMILES: CCN1CCC[C@@H]1CNC(=O)c1cc(S(N)(=O)=O)ccc1OC
- outcome [1]: inactive

SMILES: CC(=O)Oc1cc(OC(C)=O)c2c(c1)OC(c1ccc(OC(C)=O)c(OC(C)=O)c1)C(OC(C)=O)C2 (configuration not stated)
- Potency [17]: inactive

SMILES: CN(C)[C@H]1C(=O)C(C(=O)NCN2CCCC2)=C(O)[C@]2(O)C(=O)C3=C(O)c4c(O)cccc4[C@@](C)(O)[C@H]3C[C@@H]12
- outcome [2]: inactive
- Potency [3]: inactive
- Potency [4]: inactive
- Potency [5]: inactive
- Potency [6]: inactive
- Potency [7]: inactive
- Potency [8]: inactive
- Potency [19]: inactive
- Potency [9]: inactive
- Potency [10]: inactive
- Potency [11]: inactive
- Potency [12]: inactive
- Potency [13]: inactive
- Potency [14]: inactive
- Potency [15]: inactive
- Potency [16]: inactive

SMILES: N[C@@H](CO)C(=O)NNCc1ccc(O)c(O)c1O
- Potency [20]: inactive
- Potency [18]: inactive
- outcome [2]: inactive
- Potency [3]: inactive
- Potency [4]: inactive
- Potency [5]: inactive
- Potency [6]: inactive
- Potency [7]: inactive
- Potency [8]: inactive
- Potency [19]: inactive
- Potency [9]: inactive
- Potency [10]: inactive
- Potency [11]: inactive
- Potency [12]: inactive
- Potency [13]: inactive
- Potency [14]: inactive
- Potency [15]: inactive

SMILES: O=C(O)[C@H]1CCCN(CCC=C(c2ccccc2)c2ccccc2)C1
- outcome [1]: inactive
- Potency [20]: inactive

SMILES: NS(=O)(=O)c1cc([C@@]2(O)NC(=O)c3ccccc32)ccc1Cl
- Potency [18]: inactive
- outcome [2]: inactive
- Potency [3]: inactive
- Potency [4]: inactive
- Potency [5]: inactive
- Potency [6]: inactive
- Potency [7]: inactive
- Potency [8]: inactive
- Potency [19]: inactive
- Potency [10]: inactive
- Potency [11]: inactive
- Potency [12]: inactive
- Potency [13]: inactive
- Potency [14]: inactive
- Potency [15]: inactive
- Potency [16]: inactive

SMILES: C[C@@H](C(=O)O)c1cccc(C(=O)c2ccccc2)c1
- Potency [18]: inactive

SMILES: CCCN1C[C@H](CSC)C[C@H]2c3cccc4[nH]cc(c34)C[C@@H]21
- Potency [17]: inactive

SMILES: C[N+]1(C)CCC[C@@H](OC(=O)C(O)(c2ccccc2)c2ccccc2)C1
- Potency [18]: inactive
- outcome [2]: inactive
- Potency [3]: inactive
- Potency [4]: inactive
- Potency [6]: inactive
- Potency [7]: inactive
- Potency [19]: inactive
- Potency [9]: inactive
- Potency [10]: inactive
- Potency [11]: inactive
- Potency [12]: inactive
- Potency [13]: inactive
- Potency [14]: inactive
- Potency [15]: inactive
- Potency [16]: inactive

SMILES: CC1(C)Oc2ccc(C#N)cc2[C@H](N2CCCC2=O)[C@H]1O
- Potency [18]: inactive
- Potency [3]: inactive
- Potency [4]: inactive
- Potency [5]: inactive
- Potency [6]: inactive
- Potency [7]: inactive
- Potency [8]: inactive
- Potency [9]: inactive
- Potency [10]: inactive
- Potency [11]: inactive
- Potency [12]: inactive
- Potency [13]: inactive
- Potency [14]: inactive
- Potency [15]: inactive
- Potency [16]: inactive

SMILES: C[C@@H](C(=O)O)c1ccc(C(=O)c2cccs2)cc1
- Potency [18]: inactive
- outcome [2]: inactive
- Potency [3]: inactive
- Potency [4]: inactive
- Potency [5]: inactive
- Potency [6]: inactive
- Potency [7]: inactive
- Potency [8]: inactive
- Potency [19]: inactive
- Potency [10]: inactive
- Potency [11]: inactive
- Potency [12]: inactive
- Potency [13]: inactive
- Potency [14]: inactive
- Potency [15]: inactive
- Potency [16]: inactive

SMILES: CC(C)COC[C@H](CN(Cc1ccccc1)c1ccccc1)N1CCCC1
- Potency [17]: inactive
- outcome [1]: inactive
- Potency [20]: inactive

SMILES: CC(=O)N(CC(O)CN(C(C)=O)c1c(I)c(C(=O)NC[C@@H](O)CO)c(I)c(C(=O)NC[C@@H](O)CO)c1I)c1c(I)c(C(=O)NC[C@@H](O)CO)c(I)c(C(=O)NC[C@@H](O)CO)c1I
- outcome [2]: inactive
- Potency [3]: inactive
- Potency [4]: inactive
- Potency [5]: inactive
- Potency [6]: inactive
- Potency [7]: inactive
- Potency [8]: inactive
- Potency [19]: inactive
- Potency [9]: inactive
- Potency [10]: inactive
- Potency [12]: inactive
- Potency [13]: inactive
- Potency [14]: inactive
- Potency [15]: inactive
